Experimental findings from PubChem BioAssay (NCATS) are described below.

Experiment [1] can be described thus: Viability qHTS for spleen associated tyrosine kinase inhibitor (SYKi) naive MV4-11 cells (AID 1963823). Also: nearly all actives have a fitted effect of over 40% in size. In short, it runs like this: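 Read-out: CellTiter-Glo luminescence. Exposure: 72 hr, 37 C, 5% CO2, 95% humidity. Cells: MV4-11 without SYK inhibitor history, 500/well, qHTS format.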
A short description of experiment [2]: Viability qHTS for spleen associated tyrosine kinase inhibitor (SYKi) drug resistant MV4-11 cells (AID 1963824). Also: nearly all actives have a fitted effect of over 35% in size. In short, it runs like this:
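CellTiter-Glo luminescence, read 10 min after reagent addition, reports viability after a 72 hr compound exposure. Cells are an MV4-11 line made resistant to SYK inhibition, seeded at 500 per well onto compound-containing plates.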

Experiment [3] can be described thus: Quantitative highthroughput screen to assess conditional lethalithy of NOMO1 cells grown in RPMI1640 with dialyzed fetal bovine serum (RPMI+ds) (AID 1963877). Also: nearly all actives have a fitted effect of over 30% in size. An outline of the steps: (§1)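 Each medium arm—HPLM with 10% dialyzed FBS, or RPMI1640 with 5 mM glucose and 10% untreated or dialyzed FBS—was screened against an 11-point, 3-fold compound titration for 48 h at 37 °C, with CellTiter-Glo luminescence as endpoint.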

A short description of experiment [4]: Quantitative highthroughput screen to assess conditional lethalithy of NOMO1 cells grown in Human Plasma-Like Medium with dialyzed fetal bovine serum (HPLM+ds) (AID 1963878). Also: nearly all actives have a fitted effect of over 35% in size. An outline of the steps: as §1
Experiment [5] in a line: Quantitative highthroughput screen to assess conditional lethalithy of SEM cells grown in Human Plasma-Like Medium with dialyzed fetal bovine serum (HPLM+ds) (AID 1963882). Also: nearly all actives have a fitted effect of over 35% in size. As to Viability: series mostly up to about 46 µM. An outline of the steps:
as §1

A short description of experiment [6]: Quantitative highthroughput screen to assess conditional lethalithy of SEM cells grown in RPMI1640 with unreated serum (RPMI+s) (AID 1963883). Also: nearly all actives have a fitted effect of over 35% in size.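 As to Viability: 100% = DMSO wells and 0% = empty wells without cells.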 An outline of the steps: as §1
The nature of experiment [7]: Quantitative highthroughput screen to assess conditional lethalithy of SEM cells grown in RPMI1640 with dialyzed fetal bovine serum (RPMI+ds) (AID 1963884). Also: nearly all actives have a fitted effect of over 35% in size.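 As to Viability: series mostly up to about 46 µM; 100% = DMSO control wells and 0% = empty wells without cells.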 In short, it runs like this:
as §1

The nature of experiment [8]: Quantitative highthroughput screen to assess conditional lethalithy of P12 Ichikawa cells grown in Human Plasma-Like Medium with dialyzed fetal bovine serum (HPLM+ds) (AID 1963879). Also: nearly all actives have a fitted effect of over 35% in size. As to Viability: series mostly up to about 46 µM. The note with it: Potency: viability. In short, it runs like this: as §1
Experiment [9] in a line: Quantitative highthroughput screen to assess conditional lethalithy of P12 Ichikawa cells grown in RPMI1640 with dialyzed fetal bovine serum (RPMI+ds) (AID 1963880). Also: nearly all actives have a fitted effect of over 35% in size.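 As to Viability: 100% = DMSO wells and 0% = empty wells on each plate.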 The conditions noted are these: Potency: P12-Ichikawa viability. An outline of the steps:
as §1

Experiment [10] in a line: Quantitative highthroughput screen to assess conditional lethalithy of P12 Ichikawa cells grown in RPMI1640 with untreated serum (RPMI+s) (AID 1963881). Also: nearly all actives have a fitted effect of over 35% in size.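 As to Viability: series mostly up to about 46 µM; 100% = DMSO wells and 0% = empty wells without cells.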 The conditions noted are these: Potency: viability. An outline of the steps: as §1
Experiment [11] is described as follows: Cellular viability qHTS for adrenocortical cancer (ACC) cell line SW-13 (AID 1963989). Also: nearly all actives have a fitted effect of over 65% in size.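 As to activity (max response): cells grown in serum-free medium with ITS supplement; % is scaled to controls: 0 for no effect and ±100 for the full control effect.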 The conditions noted are these: SW-13 ACC cells viability, CellTiter-Glo, 48 h; activity (max response): stronger effect = lower value. In short, it runs like this:
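IC50 and maximal-response values come from four-parameter logistic fits of titration data. SW-13 cells in serum-free medium received compounds (up to 46 uM final) for 48 h before CellTiter-Glo luminescence.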

The nature of experiment [12]: Cellular viability qHTS for adrenocortical cancer (ACC) cell line NCI-H295R (AID 1963990). Also: nearly all actives have a fitted effect of over 60% in size. In short, it runs like this: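 Adrenocortical carcinoma cells, suspended at 300 000 cells/mL in serum-free DMEM plus ITS, rested overnight before pin transfer of compound. After two days' incubation, ATP-dependent luminescence was recorded and curve-fitted.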

Several values for one entry are separate records, joined by “and”; a condition that tells them apart may be missing. Identical values can stand only once. Results filed as inconclusive are left out. A number with no mark means an inactive call. Activity calls are given as the source filed them. Calls follow the shape of the dose curve; as a rule, active = well fitted curve in the direction sought with a large enough effect; inconclusive = small, poorly fitted or top-dose-only effect, or another doubt; inactive = no such curve, though single readings can be large; an effect the other way counts as inactive or inconclusive.
Potency is read from the fitted curve at half-maximal effect.

For `C[C@@H]1C[C@H]2[C@@H]3CCC4=CC(=O)C=C[C@]4(C)[C@@]3(Cl)[C@@H](O)C[C@]2(C)[C@@]1(OC(=O)c1ccco1)C(=O)CCl`, the Potency was 16.8 µM (active) and 8.33 µM (active) in experiment [1]; 8.41 µM (active) and 4.68 µM (active) in experiment [2]; 6620 nM (active) in [3]; 1180 nM (active) in [4]. Moreover, the Potency result in experiment [5], in experiment [6] and in experiment [7] was “inactive” each time.

In the case of `CN(C)CCCN=c1c2ccccc2n(C)c2[nH]c(=O)n(C)c(=O)c12`, the Potency in experiment [1] is 5900 nM (active); in [2], 8330 nM (active); in [3], 20900 nM (active); in experiment [8], 26400 nM (active); in experiment [9], 18700 nM (active); in experiment [10], 18700 nM (active). The Potency in [5] was 11800 nM (active); in experiment [6], 10500 nM (active); in experiment [11], 25.1 µM (active); in experiment [12] it was 28200 nM (active).

For `N=c1ccn2c(n1)O[C@H]1[C@@H](O)[C@@H](CO)O[C@H]12`, the Potency in experiment [1] is 2950 nM (active); in [2] it was 3320 nM (active); in experiment [3], 1480 nM (active); in [4], 1480 nM (active); in [8], 132 nM (active); in experiment [9], 132 nM (active). For the same compound, the Potency in experiment [10] was 118 nM (active); in experiment [5], 132 nM (active); in [7], 93.5 nM (active). Besides, the Potency result in [12] was “inactive”.

As for `Cc1cc(Nc2nc(N[C@@H](C)c3ccc(F)cc3)c(C#N)cc2F)n[nH]1`, the Potency in [1] was 651 nM (active); in experiment [2], 580 nM (active) and 590 nM (active); in experiment [3], 2640 nM (active); in experiment [9], 2090 nM (active); in experiment [10], 2350 nM (active); in [5], 3320 nM (active). The Potency was 2960 nM (active) in experiment [6], 2640 nM (active) in experiment [7] and 3.16 µM (active) in [11].

As to `Cn1cc(-c2[nH]c3cc(NC(=O)[C@H](N)C4CCCCC4)cc4c3c2C=NNC4=O)cn1`, the Potency in experiment [1] was 66.1 nM (active); in experiment [2] it was 164 nM (active) and 83.3 nM (active); in [3], 5260 nM (active); in experiment [8], 16600 nM (active); in experiment [9], 6620 nM (active); in experiment [10], 7430 nM (active). Also, the Potency in [5] is 2960 nM (active); in experiment [7], 1180 nM (active).

In the case of `Cc1cc(C(C)(C)C)c(O)c(C)c1CC1=NCCN1`, the Potency result in experiment [1], in experiment [2] and in experiment [12] was “inactive” each time. Besides, the Potency in experiment [8] is 8330 nM (active); in experiment [10] it was 10500 nM (active).

Regarding `CN1CCCN(C(=O)c2cccc(-c3ccc(C=C4C(=O)Nc5ccc(Cl)cc54)o3)c2)CC1`, the Potency was 517 nM (active) in experiment [1]; 461 nM (active) in [2]; 2960 nM (active) in experiment [8]; 14800 nM (active) in [9]; 5900 nM (active) in [5]; 1320 nM (active) in experiment [6]. The Potency in [7] is 1870 nM (active).

Consider `Nc1ncnc2c1c(-c1cccc(OCc3ccccc3)c1)cn2C1CC(CN2CCC2)C1` (stereo not given), for which the Potency is 580 nM (active) in experiment [1] and 920 nM (active) in experiment [2]. Besides, the Potency result in [8], in experiment [9] and in experiment [10] was “inactive” throughout. The activity (max response) in [11] was 12.1%.

`c1cnc2cc3c(cc2n1)C1CNCC3C1`: the Potency entry in experiment [1], in [2], in experiment [8], in experiment [9], in experiment [5] and in experiment [6] was “inactive” each time. Further, the Potency entry in experiment [7] and in [12] was “inactive” each time. Also, in [11], the activity (max response) is 7.13% and 6.77%.

As for `O=C(O)C1(Cc2cccc(Nc3nccs3)n2)CCC(Oc2cccc(Cl)c2F)CC1` (stereo not given), the Potency in experiment [1] is 517 nM (active); in experiment [2] it was 461 nM (active) and 468 nM (active); in experiment [8], 2350 nM (active); in experiment [10], 2640 nM (active); in [5] it was 2960 nM (active); in [6], 3320 nM (active).

Turning to `Cc1cc(C(=O)NOCCO)c(Nc2ccc(I)cc2F)n(C)c1=O`, the Potency was 52.5 nM (active) in experiment [1] and 41.1 nM (active) in experiment [2]. The Potency result in [8], in [9], in experiment [10], in [6] and in experiment [12] was “inactive” throughout.

`Oc1ccc(-c2ccc(-c3cc(Nc4cccc(CNC5CC5)c4)n[nH]3)cc2)c(O)c1`: the Potency is 833 nM (active) in experiment [1]; 461 nM (active) in [2]; 2350 nM (active) in experiment [8]; 2350 nM (active) in experiment [10]; 1660 nM (active) in experiment [5]; 7430 nM (active) in [7]. Also, the results for the Potency in experiment [11] and in experiment [12] were 25.1 µM (active) and 10000 nM (active), respectively.

Take `Cn1cnc2c1c(=O)[nH]c(=O)n2C`: the Potency result in [1], in [2] and in experiment [12] was “inactive” in each case. Besides, the values for the Potency in experiment [4], in experiment [6] and in [7] were 20900 nM (active), 18700 nM (active) and 23500 nM (active), respectively. Besides, in experiment [11], the activity (max response) was 4.02% and 2.06%.

`COc1ccc2cc3[n+](cc2c1OC)CCc1cc2c(cc1-3)OCO2`: the Potency in experiment [1] was 4.22 µM (active) and 1.48 µM (active); in experiment [2], 1.68 µM (active) and 934 nM (active); in experiment [8] it was 18700 nM (active); in experiment [10] it was 18700 nM (active); in [6], 20900 nM (active); in experiment [7], 18700 nM (active). Besides, the Potency in [11] is 10.3 µM (active) and 8.91 µM (active). Also, the Potency entry in experiment [12] was “inactive”.

For `CN[C@@H]1CN(c2ccc3c(=O)c(C(=O)O)cn(-c4nccs4)c3n2)C[C@@H]1OC`, the Potency in experiment [1] is 407 nM (active); in [2], 512 nM (active); in experiment [8] it was 14400 nM (active); in experiment [9], 8120 nM (active); in [10] it was 6450 nM (active); in [5], 6450 nM (active). Moreover, the Potency is 1440 nM (active) in experiment [6] and 2040 nM (active) in experiment [7]. The activity (max response) in [11] was -14.5%.

Take `CCn1c(-c2nonc2N)nc2c(C#CC(C)(C)O)ncc(OC[C@H]3CCCNC3)c21`: the Potency was 16600 nM (active) in experiment [1]; 7420 nM (active) in experiment [2]; 52.6 nM (active) in experiment [8]; 18700 nM (active) in [5]; 23500 nM (active) in experiment [6]; 14800 nM (active) in experiment [7]. Besides, the Potency is 28.2 µM (active) in experiment [11] and 17800 nM (active) in experiment [12].

Consider `C[C@@H](Oc1cc(-n2cnc3ccc(CN4CCN(C)CC4)cc32)sc1C(N)=O)c1ccccc1C(F)(F)F`, for which the Potency in [1] is 20.9 nM (active); in experiment [2], 10.5 nM (active); in experiment [8], 29.6 nM (active); in experiment [10], 33.2 nM (active); in experiment [6], 33.2 nM (active); in experiment [11] it was 0.0501 µM (active).
